Tb PYK inh = blocks Trypanosoma brucei pyruvate kinase; TbPYK enzyme, Kinase-Glo Plus ATP luminescence, 45 min; AID 624173; Q57TT1; Potency, µM (titrated, usually from 76.8 µM), most hits filed as inhibitors; 410,000 tested, 0.12% active; note: nearly all actives have a fitted effect of over 50% in size
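Luminescence from Kinase-Glo Plus, added after a 45-minute room-temperature reaction, served as the end-point read-out. The enzyme and substrate were preincubated with compound before ADP (130 uM final) initiated turnover. Concentration-effect curves came from normalized qHTS data.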
LmPK inhibitor = blocks Leishmania mexicana pyruvate kinase activity. Potency, µM (series often up to 57.5 µM), most hits filed as inhibitors. 290,000 tested, 0.37% active. purified LmPK, Kinase-Glo ATP luminescence, 1 h
Target sequence (Q27686 whole entry, looked up): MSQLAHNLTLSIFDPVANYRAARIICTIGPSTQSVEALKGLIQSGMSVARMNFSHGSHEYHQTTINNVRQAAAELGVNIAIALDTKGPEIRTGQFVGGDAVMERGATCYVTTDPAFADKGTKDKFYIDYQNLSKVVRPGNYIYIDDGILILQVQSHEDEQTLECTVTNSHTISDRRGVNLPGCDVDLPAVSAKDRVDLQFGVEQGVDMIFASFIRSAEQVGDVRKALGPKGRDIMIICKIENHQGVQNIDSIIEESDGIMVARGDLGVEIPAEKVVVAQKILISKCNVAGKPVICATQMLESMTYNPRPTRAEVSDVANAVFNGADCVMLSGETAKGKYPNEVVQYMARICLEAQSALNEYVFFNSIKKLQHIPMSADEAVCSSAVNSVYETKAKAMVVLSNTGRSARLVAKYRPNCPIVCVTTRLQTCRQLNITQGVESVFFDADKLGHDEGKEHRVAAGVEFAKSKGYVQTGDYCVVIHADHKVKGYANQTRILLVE
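ATP generated from ADP (0.1 mM) and PEP (0.5 mM) by 0.1 nM LmPK over 1 h at room temperature (pH 7.2 imidazole buffer) was detected by coupled luciferase luminescence. Values were normalized to uninhibited and no-enzyme wells.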
RE007 growth inh = less growth of the S. pombe RE007 Vpr strain. S. pombe RE007 Vpr strain, BacTiter-Glo ATP luminescence, 24 h. Potency, µM (doses to about 92.2 µM), most hits filed as inhibitors. 360,000 tested, 0.21% active. AID 651644; active = well fitted falling curve with a large enough effect; inconclusive = small, poorly fitted or top-dose-only effect; inactive = no such curve, though single readings can be large or run the other way; note: nearly all actives have a fitted effect of over 50% in size
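Fission yeast RE007 carrying one integrated HIV-1 vpr copy, seeded at OD 0.01 in PMG+AL medium with 23 nL pinned compound. Grown 24 h at 30 degrees; viability read by BacTiter-Glo luminescence after 5 min.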
NS1 inh = inhibitors of influenza NS1 protein function; 270,000 tested, 0.4% active; Potency, µM (series often up to 46.1 µM); AID 2326; calls by dose curve; note: actives are rising curves; nearly all actives have a fitted effect of over 50% in size
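A cell-based growth assay was used: compounds that relieve NS1-induced slow growth of budding yeast raise OD600. Assay medium was yeast nitrogen base with ammonium sulphate and -URA supplement, pH 6.0, with 2% galactose.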
NS1 inh valid = influenza NS1 function inhibition validation; shares compounds with NS1 inh; influenza NS1 function cell assay, 15-point titration; activity change, negative = inhibition, % at 32.9 µM; 1,400 tested, under 10 active; AID 492980; calls by dose curve
Flu PR8 replic = influenza virus titer reduction, NS1 project; MDCK infected influenza A/PR/8/34, virus titer TCID50; active compounds read low; shares compounds with NS1 inh; 95 tested, 30% active; virus titer (log TCID50), log10 TCID50 at 5 µM; AID 504647; call rule not given here
Each line names hits and unclear results; the compound was inactive in the other large screens (follow-up assays come after a bar, where shown). Shown are actives, neighbours in structure and some others; about 0.77% of the full set was active somewhere. Unless noted, calls come from the whole dose curve; as a rule, active = well fitted curve in the direction sought with a large enough effect; inconclusive = small, poorly fitted or top-dose-only effect, or another doubt; inactive = no such curve, though single readings can be large; an effect the other way counts as inactive or inconclusive.

Cc1cc(C(=O)Nc2nnc(-c3ccccc3)s2)no1	RE007 growth inh inconclusive, NS1 inh inconclusive | NS1 inh valid inconclusive
COCCNC(=O)C1CCCN(Cc2ccccc2-c2ccccc2)CC1 (stereo unspecified)	none (no result: LmPK inhibitor, NS1 inh)
CC(C)N1CSC(=S)N(Cc2ccccc2)C1	none (no result: NS1 inh)
Cn1cnnc1SCC(=O)N1N=C2/C(=C/c3ccco3)CCCC2C1c1ccco1 (stereo unspecified)	NS1 inh 3.55µM | NS1 inh valid inactive
COC(=O)c1ccc(CS(=O)(=O)c2ccccc2C)o1	NS1 inh 1µM | NS1 inh valid inactive
CC(=O)c1cccc(S(=O)(=O)N2CCN(c3nc4cc(C)cc(C)c4cc3C#N)CC2)c1	NS1 inh 10µM | NS1 inh valid inactive
COc1ccc(-n2c(Cc3cccn3C)nnc2SCC(=O)Nc2ccc(Cl)cc2)cc1	NS1 inh 10µM | NS1 inh valid inactive | Flu PR8 replic inactive
Cc1[nH]c2ccc(-c3nnc(SCC(=O)NCc4ccco4)n3Cc3ccccc3)cc2c1C	NS1 inh 3.55µM | NS1 inh valid inactive
COc1cccc2cc(C(=O)Nc3ccc(CC(=O)O)cc3)c(=O)oc12	none (no result: LmPK inhibitor, RE007 growth inh, NS1 inh)
CCCOP(=O)(c1ccc(N(C)C)cc1)C(Nc1ccccc1)c1ccc(N(C)C)cc1 (stereo unspecified)	NS1 inh 20µM | NS1 inh valid inactive
COC(=O)c1cccc(NC(=O)c2onc3c2CCCC3)c1	LmPK inhibitor inconclusive, RE007 growth inh inconclusive
COC(=O)N[C@H](c1ccccc1)[C@@]1(C)C[C@@H]1[C@@H](C)C(=O)Nc1ccc2ccccc2c1	none (no result: LmPK inhibitor, NS1 inh)
CC1CCN(c2nnc(-n3cccc3CNc3cccc(F)c3)s2)CC1	none (no result: LmPK inhibitor, RE007 growth inh, NS1 inh)
CN(c1ccccc1)S(=O)(=O)c1ccc(Cl)c(C(=O)Nc2nc3ccccc3[nH]2)c1	NS1 inh 10µM | NS1 inh valid inactive
CC(=O)NC1(C(F)(F)F)C(=O)Nc2c1c(=O)n(C)c(=O)n2C (stereo unspecified)	none
COc1ccc(/C=C/C(=O)c2ccc([N+](=O)[O-])o2)cc1OC	none (no result: LmPK inhibitor, NS1 inh)
CCOC(=O)c1c(C)n(-c2ccc(C)cc2)c2c(C(C(C)=O)C(=O)O)c(Br)c(O)c(O)c12 (stereo unspecified)	none
CCN(CC)c1ccc(NC(=O)CSc2nnc3nc(C)cc(C)n23)cc1	NS1 inh inconclusive | NS1 inh valid inactive
O=C(CSc1nc2ccccc2c(=O)n1Cc1ccco1)NCc1ccco1	none
COc1cc(/C=C2\C(=O)NC(=O)N(c3ccccc3)C2=O)cc(OC)c1OC	Tb PYK inh inconclusive, NS1 inh 7.94µM | NS1 inh valid inactive
CC(C)(C)c1cc(C(C)(C)C)c(NC(=O)c2c[nH]c3ccccc3c2=O)cc1O	none (no result: LmPK inhibitor, RE007 growth inh, NS1 inh)
Cc1ccccc1NC(=O)c1csc2c1CCCC2	none
CC(C)c1ccc(C(O)(C(=O)O)c2ccc(C(C)C)cc2)cc1	none (no result: Tb PYK inh, LmPK inhibitor, RE007 growth inh)
O=C(/C=C1\NC2(CCCC2)Cc2ccccc21)C(=O)N/N=C/c1ccc(O)c(O)c1	NS1 inh 17.8µM | NS1 inh valid inactive
Cc1ccc2nc(NNC(=O)c3ccc(S(=O)(=O)N4CCc5ccccc5C4)cc3)sc2c1	NS1 inh 10µM | NS1 inh valid inconclusive
CCOC(=O)C1=C(C)Nc2sc(C(=O)c3ccc(C)cc3)c(N)c2C1c1ccc(C(=O)OC)cc1 (stereo unspecified)	NS1 inh 10µM | NS1 inh valid inactive
CC(C)(C)c1ccc(C(=O)NNC(=O)CCC(=O)Nc2ccccc2)cc1	none
Cc1cc(NC(=O)CSc2n[nH]c(-c3ccccc3Br)n2)no1	none (no result: LmPK inhibitor, NS1 inh)
c1ccc(-n2cnc3cc(NCc4ccncc4)ccc32)cc1	NS1 inh inconclusive | NS1 inh valid inactive
Cc1ccc(-c2cc(C(=O)N3CCN(S(=O)(=O)c4ccc(Br)cc4)CC3)[nH]n2)cc1C	none (no result: LmPK inhibitor, RE007 growth inh, NS1 inh)
COc1ccc(OC)c(-n2c(C)nc3cc(C(=O)O)ccc32)c1	NS1 inh 14.1µM | NS1 inh valid inactive
OC[C@H]1O[C@@H](n2cnc3c2NC=NC[C@@H]3O)C[C@H]1O	none (no result: LmPK inhibitor, RE007 growth inh, NS1 inh)
Cc1c(C(=O)O)nn(-c2cccc(C(F)(F)F)c2)c(=O)c1C#N	none

Compound activity (PubChem BioAssay)
